# From PubChem BioAssay
# AID504770 = E. coli YBA685 growth inhibition, screen for V. cholerae RctB inhibitors; E. coli YBA685 rctB-dependent plasmid, OD600 growth, 3 h; hits give low values; z-score (concentration not given with the values); 0.27% of 130,000 active; AID 504770; in the data active = z-score below about -2, passing the limit was not always enough
# PV pol inh = poliovirus RNA polymerase inhibition; P03300; poliovirus polymerase elongation, fluorescence polarization; hits give low values; 0.66% of 150,000 active; AID 588519; % elongation, % (compound at 16.7 µg/mL); in the data active = % elongation below about 90%
# Mtb MenB inh = Mtb MenB enzyme inhibition; P9WNP5; MenB enzyme assay, absorbance read-out; inhibition, % (test concentration not listed); 0.43% of 100,000 active; AID 540299; in the data active = inhibition above about 21%, passing the limit was not always enough
# MbtI inh = MbtI salicylate synthase inhibition | P9WFX0 | purified MbtI enzyme, fluorescence intensity read-out | inhibition, % (test concentration not listed) | 0.89% of 100,000 active | AID 493033; in the data active = inhibition mostly above about 56%, no sharp cut-off; inactive = mostly below about 77%
# Target sequence (P9WFX0 whole entry, looked up): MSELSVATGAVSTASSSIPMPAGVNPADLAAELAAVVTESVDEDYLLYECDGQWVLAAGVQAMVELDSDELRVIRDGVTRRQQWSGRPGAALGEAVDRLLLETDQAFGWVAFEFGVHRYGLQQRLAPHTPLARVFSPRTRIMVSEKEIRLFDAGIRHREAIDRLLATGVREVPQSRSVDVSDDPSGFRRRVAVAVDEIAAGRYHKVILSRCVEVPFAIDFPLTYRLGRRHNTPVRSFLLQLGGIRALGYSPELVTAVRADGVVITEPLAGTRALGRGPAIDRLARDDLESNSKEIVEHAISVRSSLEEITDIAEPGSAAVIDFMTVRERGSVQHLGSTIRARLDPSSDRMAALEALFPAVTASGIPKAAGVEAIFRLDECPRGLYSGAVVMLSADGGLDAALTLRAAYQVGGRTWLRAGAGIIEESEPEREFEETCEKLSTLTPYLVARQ
# Starred values were filed as active, the others as inactive; i = inactive; . = no result shown. This is a sample that favours compounds with a hit; in the whole collection about 1.5% have one here.
SMILES,AID504770,PV pol inh,Mtb MenB inh,MbtI inh
O=C(Nc1cc(C(F)(F)F)cc(C(F)(F)F)c1)C(=S)N1CCCCC1,0.9,76*,1,.
O=C(NC1CCCCC1)Sc1ccc(Cl)cc1,-0.25,95,-40,76*
O=C(COC(=O)c1ccc(Br)cc1)NCc1ccccc1,-0.1,100,.,-3
O=S(=O)(c1cccc(Cl)c1Cl)N1CCOCC1,0.95,100,33*,-6
COc1ccc(N2C(=O)CC(Sc3nc4ccccc4c(=O)n3CCO)C2=O)cc1 (centres undefined),-2.1*,107,-15,100
COc1ccc(NC(=O)CSc2c[nH]c3ccccc23)c(OC)c1,0.55,.,.,.
Brc1ccsc1-c1ccn[nH]1,-1.1,.,.,.
S=C(c1ccc(Cl)cc1)N1CCCCC1,0.5,99,-75,39
CS(=O)(=O)CS(=O)(=O)NNc1ncc(C(F)(F)F)cc1Cl,-0.95,104,-25,57*
NC(=O)c1ccc(NC(=O)c2cc3ccccc3oc2=O)cc1,-1.5,104,-29,-1
Cc1ccc(CC(=O)Nc2ccc3c(c2)N(C)C(=O)c2ccccc2S3)cc1,.,70*,.,.
COc1ccc(C(=O)N[C@H](C(=O)N2CCN(S(=O)(=O)c3ccc(Cl)cc3)CC2)C(C)C)cc1,0.05,105,-9,-11
CC(C)NS(=O)(=O)c1ccc2nc(NC(=O)c3cccnc3)sc2c1,-0.55,100,-8,1
O=C(COCc1cc(-c2ccc3c(c2)OCO3)on1)Nc1ccc(OC(F)(F)F)cc1,-2.5*,100,-22,13
COC(=O)c1c(-c2cccs2)csc1NC(=O)c1ccc(OC)c(OC)c1,.,69*,.,.
Fc1ccc(-c2nc3n(n2)Cc2ccccc2-3)cc1,-0.5,100,-7,-10
O=C(Nc1scc(-c2cccs2)c1C(=O)O)c1cccs1,-1,100,-21,.
Oc1c(C(c2cccs2)N2CCCCC2)ccc2cccnc12 (centres undefined),0.1,135,-76,97*
Cc1[nH]c(=S)sc1CC(=O)NC1CCCCC1C (centres undefined),1.7,98,-2,84*
COC(=O)c1c(-c2cccs2)csc1NC(=O)c1cc(OC)cc(OC)c1,.,71*,.,.
CN(C)Cc1ccccc1CN,-3.7*,107,-17,-3
O=C(NC(=S)c1ccccc1)C1CC1,-0.45,91,-38,74*
NC(=O)c1c(NC(=O)c2cc(-c3ccc(F)cc3)on2)sc2c1CCCC2,.,76*,.,.
CC1(C)Nc2ccccc2C(=O)N1c1ccccc1,0.75,102,43*,90
CC1=NN(c2ccccc2)C(=O)C1=C1SCCS1,-0.1,102,9,11
SMILES,AID504770,PV pol inh,Mtb MenB inh,MbtI inh
O=C(c1ccc(Cl)cc1Cl)N1CCN(Cc2ccccc2)CC1,0.65,.,.,.
CCc1ccc(N2C(=O)CC(Sc3ccccn3)C2=O)cc1 (centres undefined),-0.55,103,-31,69*
O=C(O)CO/N=C/c1ccccc1,-0.2,98,6,-10
O=C1CC(Sc2cccs2)C(=O)N1c1ccccc1 (centres undefined),-1.2,.,.,.
O=C(O)CON=C1C2CC3CC(C2)CC1C3,0.95,78*,10,0
CC(/C=N/Nc1nc2ccccc2[nH]1)c1ccccc1 (centres undefined),-0.3,99,2,-15
Cc1ccc(NC(=O)Cn2cc(C#N)c3ccccc32)cc1,1.8,102,56*,3
CCOC(=O)C(Sc1nc2c(c(=O)[nH]1)CCCC2)c1ccccc1 (centres undefined),-0.35,.,-10,74*
COC(=O)C(CO)NS(=O)(=O)c1ccc(C)cc1 (centres undefined),-0.9,.,.,.
NS(=O)(=O)c1ccc(CCn2c(=S)[nH]c3ccccc3c2=O)cc1,-0.35,100,3,7
Cc1ccc(C=C2C(=O)NC(=O)NC2=O)cc1,-4.7*,99,-54,22
Cc1ccc2oc(=O)n(CC(=O)C(C)(C)C)c2c1,-2.1*,.,.,.
CCOC(=O)c1nn(-c2ccccc2)c(C(=O)OCC)c1NC(=O)C1CCCCC1,-0.2,.,.,.
CCOC(=O)c1c(N)sc2ccccc12,-0.1,.,.,.
COCCN1C(=O)c2ccccc2C1=O,1.6,99,4,10
O=C(CC12CC3CC(CC(C3)C1)C2)NCC(=O)N1CCN(Cc2ccccc2)CC1,0.15,104,-24,-10
COC(=O)c1n[nH]c(=O)c2ccccc12,-0.95,105,4,-12
CN(C)C(=S)Nc1ccccc1OC(F)F,-0.95,98,-14,88*
S=C(c1c[nH]c2ccccc12)N1CCCCC1,-0.2,105,-21,79*
O=C(CNc1ccccc1Cl)N/N=C1\CCCc2ccccc21,-0.2,102,39*,7
NC(=S)N1CCCC1,0.15,97,-16,-3
CCOC(=O)C1CCN(c2c(C(=O)c3ccc(C)cc3)cnc3ccc(F)cc23)CC1,.,80*,.,.
CC1=C/C(=N\Nc2ccccc2Cl)CC1,-2.9,100,-38,72*
Cc1cc(=O)[nH]c2[nH]n(-c3ccccc3)c(=O)c12,-0.8,103,-2,.
CC1CCC(C(C)C)C(N)C1 (centres undefined),1.4,.,.,.
SMILES,AID504770,PV pol inh,Mtb MenB inh,MbtI inh
O=C(N[C@@H](Cc1ccccc1)C(=O)OCc1ccccc1)c1ccco1,0.2,80*,-11,-8
O=C1c2ccccc2-c2n[nH]c3cccc1c23,-0.6,99,-13,2
COc1cccc(NC(=O)c2ccc(OC(=S)N3CCC(C)CC3)cc2)c1,-2.8*,106,1,.
Cc1cc(C(=O)N/N=C2\C(=O)c3cccc4cccc2c34)c(C)o1,0,102,-35,4
Cc1ccc(S(=O)(=O)NC(CO)C(=O)O)cc1 (centres undefined),-0.65,102,31*,5
CC(C)P(=O)(c1cccc(C(=O)O)c1)C(C)C,0.55,102,23*,.
CC(=O)c1ccc(NC(=O)C2=CC(c3ccc4c(c3)OCO4)=NS(=O)(=O)N2C)cc1,.,108,.,.
O=S1(=O)N=C2CCCCCN2C(c2ccc(Br)cc2)N1 (centres undefined),-0.15,22*,4,-4
CNCc1ccc(C(C)(C)C)cc1,-1,101,-16,-1
NC(CO)C12CC3CC(CC(C3)C1)C2 (centres undefined),2.5,103,.,2
CC(C)OCCCNc1ncnc2sc3c(c12)CCCC3,.,-2.0*,.,.
Nn1c(CSc2ccccn2)nnc1CSc1ccccn1,-0.85,98,-22,21
Cc1ccccc1NC(=O)CCC(=O)O,1.6,102,11,9
O=C(NC1CCS(=O)(=O)C1)Sc1ccccc1 (centres undefined),1.2,104,15,52*
S=C(c1c[nH]c2ccccc12)N1CCCC1,0.25,102,-30,-2
